Measured values taken from PubChem BioAssay AID1850 (Southern Research Specialized Biocontainment Screening …, 2009).
Values joined by “and” are separate entries in the source; they are usually repeats but may differ in a detail not shown here. Equal values may be shown once. Screen size: about 310,000 compounds; about 1,000 (0.32%) were called active. These entries were drawn from the full list. Results with a measured potency or affinity are listed apart. A number with no mark means an inactive call. No rule for the calls is given here.

experiment: Inhibition of PhoP regulon, Salmonella typhi GFP reporter cells, confirmation, 4 h (AID 1850); details: Salmonella Typhi PhoP-promoter GFP reporter, fluorescence, at 50 µM, hits give high values;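 also: 0% = induced wells with vehicle and 100% = uninduced wells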

| SMILES | inhibition |
| --- | --- |
| O=c1c(/C=N\NS(=O)(=O)c2ccccc2)coc2ccc(Cl)cc12 | -7.39% |
| C/C(=C\c1ccccc1)CN1CCN(C(C)C)C(CCO)C1 (centres undefined) | -0.3% |
| CC1=CC(c2ccccc2)n2ncnc2N1 (centres undefined) | 3.87% |
| COC/C=C/C1=CC2=CC(=O)C(C)(OC(=O)c3cnc4ccccc4n3)C(=O)C2=CN1CCc1ccccn1 (centres undefined) | 0.66% |
| CC(C)c1ccccc1OCC(O)CN(CC(O)COc1cccc2ccccc12)C(C)C (centres undefined) | -6.27% |
| CCN(CCNCC(O)COCc1ccc(Cl)cc1)c1cccc(C)c1 (centres undefined) | -1.24% |
| Cc1c(Cl)cccc1NC(CC(=O)c1ccccc1)C(=O)OCC(=O)c1cccs1 (centres undefined) | -2.54% |
| Cc1ccc(S(=O)(=O)NNC(=O)C(=O)NNS(=O)(=O)c2ccc(C)cc2)cc1 | -7.52% |
| Cc1ccc(S(=O)(=O)NNc2ccccc2)cc1 | 32.1% |
| Cc1ccc(S(=O)(=O)NNC(=O)Nc2cccc(F)c2)c(C)c1 | -7.92% |
| Cc1ccc(S(=O)(=O)NNC2=NS(=O)(=O)c3ccccc32)c(C)c1 | 0.74% |
| CC(=O)Nc1ccc(S(=O)(=O)NNC(=O)COc2cccc(C)c2)cc1 | 9.44% |
| Cc1cccc(NC(=O)Nc2ccc(S(N)(=O)=O)cc2)c1 | -0.31% |
| CCOC(=O)N1CCN(Cc2nc3cc(NC(=O)c4cccs4)ccc3n2C)CC1 | -16.8% |
| COc1cc(CNn2cn[nH]c2=S)ccc1OCC(=O)NC(C)(C)C | -5.11% |
| CC(=O)N1CN2CN(C(C)=O)CC(C(=O)c3ccc([N+](=O)[O-])cc3)(C2)C1 | 5.88% |
| CCOC(=O)c1ccccc1NC(=O)CSc1nc2ccccc2n1CC(=O)N1CCCC1 | -7.2% |
| CN(C)c1ccc(/C=C/c2nc3ccccc3s2)cc1 | -9.15% |
| Cc1nc2ccc(C(=O)Nc3ccc(N(C)C)cc3)cc2s1 | -5.67% |
| CC(C)CNC(=O)C(=O)NCCCN1CCOCC1 | 3.18% |
| CCOc1ccc(N2C(=O)CC(NCCc3c[nH]c4ccccc34)C2=O)cc1 (centres undefined) | 6.97% |
| CCOc1ccc(NC(=O)CSc2nc3ccccc3nc2N2CC(C)OC(C)C2)cc1 (centres undefined) | -3.96% |
| COc1ccc(CNC(=O)C2CCN(S(=O)(=O)c3ccc4c(c3)CC(C)N4C(C)=O)CC2)cc1 (centres undefined) | 1.71% |
| Cc1ccc2nc(N(CCCN(C)C)C(=O)CCc3ccccc3)sc2c1 | -4.72% |
| Cc1ccc2nc(N(CCCN(C)C)C(=O)COc3ccc(Cl)cc3)sc2c1 | 6.88% |

| SMILES | inhibition |
| --- | --- |
| CN(C)CCCN(C(=O)COc1ccccc1)c1nc2ccc(F)cc2s1 | -2.75% |
| CN(C)CCCN(C(=O)CCc1ccccc1)c1nc2ccc(Cl)cc2s1 | 0.73% |
| CN(C)CCCN(C(=O)COc1ccc(Cl)cc1)c1nc2ccc(F)cc2s1 | 14% |
| CN(C)CCCN(C(=O)COc1ccc(Cl)cc1)c1nc2c(F)cccc2s1 | 8.92% |
| CN(C)CCCN(C(=O)CCc1ccccc1)c1nc2ccc(F)cc2s1 | 1.04% |
| COc1cccc2sc(N(CCCN(C)C)C(=O)COc3ccc(Cl)cc3)nc12 | -1.1% |
| CCOc1ccc(Oc2cc(N)cc([N+](=O)[O-])c2)cc1 | -14.2% |
| O=C(c1ccc(F)cc1F)N1CCN(c2n[nH]c(=O)[nH]c2=O)CC1 | -2.71% |
| COC(=O)c1nnn(CC(=O)NC(=O)Nc2c(C)cccc2C)c1C(=O)OC | -3.97% |
| CCN(CC(=O)NCCc1ccc(Cl)cc1)Cc1nc2ccccc2c(=O)[nH]1 | -9.11% |
| Cc1ccc(NC(=O)CN2C(=O)S/C(=C\c3ccc(OCC(=O)O)c(Br)c3)C2=O)cc1 | -6.05% |
| CC1(C)OC(=O)C(=CNc2ncccn2)C(=O)O1 | -4.83% |
| CCSc1nnc(NC(=O)CSc2ncccn2)s1 | -1.89% |
| Cc1ccc(N2CC(NC(=O)C3CC3)CC2=O)cc1 (centres undefined) | 9.02% |
| Cn1c(N)c(C(=O)COC(=O)CN2C(=O)c3ccccc3C2=O)c(=O)n(C)c1=O | -5.68% |
| CCN1CCN(CCCNC(=O)CCCn2nc(C)c3sc4ccccc4c3c2=O)CC1 | 0.59% |
| COCCCNCCCOc1ccc(Cl)cc1Br | 4.69% |
| CCOc1ccccc1OCCCNCc1ccccc1 | -6.34% |
| COCCNCCCOc1ccc(Br)cc1Cl | 5.48% |
| Brc1ccccc1OCCNCc1ccccc1 | 11.4% |
| Cc1cc(Br)ccc1OCCNCc1ccccc1 | 11.4% |
| Clc1ccc(Cl)c(OCCCCNCc2ccccc2)c1 | 13.1% |
| CCN(CC)CCOCCOc1ccc(Cl)c2ccccc12 | 1.79% |
| Cc1ccc(OCCOCCN(C)C)c(Cl)c1 | 2.62% |
| O=C(O)C1C2C=CC(C2)C1C(=O)NCCCN1CCCC1=O (centres undefined) | -1.57% |

| SMILES | inhibition |
| --- | --- |
| Cn1c(Cn2c(=O)sc3ccccc32)nnc1SCC(=O)N1CCCC1 | 0.97% |
| NS(=O)(=O)c1ccc(NCCCn2ccnc2)c([N+](=O)[O-])c1 | 9.73% |
| Cc1ccc(NC(=O)CCC(=O)NNC(=S)Nc2ccc(F)cc2F)cc1C | -6.55% |
| O=C(CSC1=NC(=O)C(c2ccccc2)C(=O)N1)Nc1ccccc1Cl (centres undefined) | 7.4% |
| COc1cccc(NC(=O)CSC(N)=O)c1 | -6.88% |
| O=C(CCC(=O)N1CCCC1)Nc1ccc(Cl)c(Cl)c1 | -7.42% |
| NCCc1nnc(SCC(=O)Nc2cccc(Cl)c2)o1 | 5.27% |
| Cc1ccc(Cl)cc1NC(=O)CSC(N)=O | -1.36% |
| NNC(=O)C(=O)Nc1ccc(Cl)c(Cl)c1 | -4.15% |
| CC(=O)NC1C(=O)N=C(SCC(=O)Nc2cccc(Cl)c2)NC1=O (centres undefined) | 11.8% |
| Cc1ccc(NC(=O)CSCC#N)cc1Cl | -2.58% |
| O=C(CSc1ccccn1)N1CCCC(Nc2ccc(F)c(F)c2)C1 (centres undefined) | -15.8% |
| CC(C)(C)OC(=O)NCc1ccc(CNC(=O)c2[nH]cnc2C(=O)N[C@@H](Cc2ccccc2)C(=O)OC(C)(C)C)cc1 | -19.7% |
| COc1ccc(CCC(=O)NNC(=O)Nc2cccc(Cl)c2)cc1 | -3.45% |
| Cc1cc(C(=O)Nc2cccnc2)no1 | -7.65% |
| N#CCSc1nc(-c2ccccc2)c2cc(Cl)ccc2n1 | -0.85% |
| COCCCn1c(=O)c2ccccc2n(Cc2cc(C(=O)OC)ccc2OC)c1=O | 5.08% |
| CCOC(=O)CC1C(=O)NCCN1C(=O)c1cccc(OC)c1 (centres undefined) | -7.55% |
| COCCn1nnnc1C(c1ccc(OC)c(OC)c1)N1CCN(c2nc3ccccc3s2)CC1 (centres undefined) | -9.37% |
| COc1ccccc1N1CCN(S(=O)(=O)CCNC(=O)C2CCCCC2)CC1 | -2.35% |
| CCOc1ccc(NC(=O)CSC(N)=O)cc1 | -9.69% |
| N#CCSCC(=O)Nc1ccc(Cl)cc1 | 6.54% |
| O=C(N/N=C\c1ccc(O)c([N+](=O)[O-])c1)c1ccccc1-n1cccc1 | -6.79% |
| COc1ccc(N(CN2C(=O)c3ccccc3C2=O)C(=O)COc2ccc(Cl)cc2Cl)cc1 | -5.69% |
| CN(C)CCCN1c2ccccc2CCc2ccccc21 | 8.39% and 6.67% |

| SMILES | inhibition |
| --- | --- |
| CN(C)CCCN1c2ccccc2Sc2ccc(Cl)cc21 | 9.15% |
| CCNS(=O)(=O)c1ccc(NC(=O)c2ccc(Cn3cc(Br)cn3)o2)cc1 | -4.21% |
| O=C(CCn1nc(-c2ccccc2)c2ccccc2c1=O)N1CCN(c2ccccc2)CC1 | 6.41% |
| CC1CCN(C(=O)Cn2cnc3c(cnn3C(C)(C)C)c2=O)CC1 | -6.14% |
| Cc1nc(SCC(=O)c2ccccc2)[nH]c(=O)c1Oc1ccc(Cl)cc1 | -6% |
| COc1ccc(C2CC(=O)c3c(ccc4ccccc34)N2)cc1OC (centres undefined) | 2.44% |
| Cc1ncc(/C=C2\C(=O)Nc3ccccc32)[nH]1 | -10.1% |
| Cc1cccc(NC(=O)CSc2nc(=O)n3ccccc3n2)c1C | 4.11% |
| Fc1ccc(Nc2nnc(C(F)(F)F)s2)cc1 | -1.74% |
| FC(F)(F)c1nnc(Nc2ccc(Cl)cc2)s1 | 13.5% |
| Cc1ccc(C(=O)N/C(N)=N/c2nc3ccccc3o2)cc1 | -27.8% |
| O=C(COC(=O)c1ccco1)NC(c1ccccc1)c1ccccc1 | -14.2% |
| CN(CC(=O)O)S(=O)(=O)c1ccc2c(c1)NC(=O)CC(=O)N2 | 12.4% |
| COc1ccccc1CN1C[C@@H]2C[C@@H](c3ccccc3C)N3CCC[C@@]23C1=O | -4.27% |
| COCCNc1nc(-c2cc(-c3ccccc3)on2)cc(C(C)C)n1 | -5.87% |
| Cc1c(C(=O)Nc2c(N)nc(SCC(=O)NCC3CCCO3)[nH]c2=O)cccc1[N+](=O)[O-] (centres undefined) | -5.44% |
| CCOC(=O)C1CCN(C(=S)NC2CC3C=CC2C3)CC1 (centres undefined) | 6.08% |
| COc1ccc(-n2nc(C)cc2N)cc1 | 4.84% |
| Cc1cccc(C(=O)NC(=S)NNC(=O)c2cccs2)c1 | -3.39% |
| COc1ccc(C(=O)NNC(=S)NC(=O)c2ccc(OC)cc2)cc1 | 5.93% |
| O=C(NNC(=S)NC(=O)c1cccs1)c1ccc(O)cc1 | -3.75% |
| COc1ccc(C(=O)NC(=S)NNC(=O)c2ccc(C)cc2)cc1 | 18.1% |
| COc1ccc(C(=O)NNC(=S)NC(=O)c2ccc(Cl)cc2)cc1 | 4.94% |
| Cc1cccc(C(=O)NNC(=S)NC(=O)c2ccccc2)c1 | 18.6% |
